Source: PubChem BioAssay (EPA / NIEHS)
Activity calls are given as the source filed them. Rule for the calls: active = hit-call score of the fitted dose curve at least 0.9, where 1 is the maximum; inactive = score below 0.9.

Assays:
Details in all cases: mRNA level, 48 h; actives raise or lower the signal
CYP3A5 (gene 1577) = assay: LTEA_HepaRG_CYP3A5: Life Technologies and Expression Analysis (LTEA) Assay for CYP3A5 using HepaRG (AID 2283493)
In short: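 mRNA levels were quantified by qRT-PCR on Fluidigm arrays and normalized to three housekeeping genes. Differentiated HepaRG cells received 48 h exposure (top 100 uM, half-log steps, 0.5% DMSO vehicle, duplicate); bidirectional fitting versus DMSO.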

[1] = read-out: Fatty Acid-Binding Protein 1 (FABP1), FABP1 (gene 2168); assay: LTEA_HepaRG_FABP1: Life Technologies and Expression Analysis (LTEA) Assay for Fatty Acid-Binding Protein 1 (FABP1) using HepaRG (AID 2283494)
In short: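 Values reflect bidirectional concentration-response fitting of FABP1 mRNA change against 0.5% DMSO controls. Human HepaRG cultures received eight half-log doses (top 100 uM) for 48 h; expression quantified by TaqMan qRT-PCR with housekeeping-gene normalization.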

[2] = read-out: Cytochrome P450 4A22 (Homo sapiens) (UniProt Q5TCH4); assay: LTEA_HepaRG_CYP4A22: Life Technologies and Expression Analysis (LTEA) Assay for Cytochrome P450 4A22 (CYP4A22) using HepaRG (AID 2283495)
In short: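 qRT-PCR of CYP4A22 mRNA (Fluidigm TaqMan, normalized to three housekeeping genes) after 48 h chemical exposure of HepaRG cells; 8-point half-log series, top 100 uM, 0.5% DMSO vehicle. Bidirectional curve fitting vs DMSO baseline.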

[3] = read-out: Cytochrome P450 7A1 (Homo sapiens) (UniProt P22680); assay: LTEA_HepaRG_CYP7A1: Life Technologies and Expression Analysis (LTEA) Assay for Cytochrome P450 7A1 (CYP7A1) using HepaRG (AID 2283496)
In short: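 HepaRG, 48 h exposure, 8-pt half-log series from 100 uM, 0.5% DMSO vehicle, duplicates. Readout: TaqMan qRT-PCR mRNA vs three housekeeping genes; bidirectional curve fit against DMSO baseline.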

[4] = read-out: Glutathione S-Transferase (GSTA2), GSTA2 (gene 2939); assay: LTEA_HepaRG_GSTA2: Life Technologies and Expression Analysis (LTEA) Assay for Glutathione S-Transferase (GSTA2) using HepaRG (AID 2283497)
In short: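 Oxidative-stress marker GSTA2 is quantified by TaqMan qRT-PCR in HepaRG cultures treated 48 h across an eight-point range to 100 uM. Expression is normalized to endogenous controls and compared with 0.5% DMSO vehicle.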

[5] = read-out: Glutamate-cysteine ligase catalytic (GCLC), GCLC (gene 2729); assay: LTEA_HepaRG_GCLC: Life Technologies and Expression Analysis (LTEA) Assay for Glutamate-cysteine ligase catalytic (GCLC) using HepaRG (AID 2283498)
In short: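 Oxidative-stress marker GCLC is measured as mRNA change in human HepaRG liver cells after 48 h chemical treatment in 0.5% DMSO, eight concentrations from 100 uM. Activity is fitted bidirectionally against vehicle.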

[6] = read-out: growth arrest and DNA damage 45 (GADD45G), GADD45G (gene 10912); assay: LTEA_HepaRG_GADD45G: Life Technologies and Expression Analysis (LTEA) Assay for growth arrest and DNA damage 45 (GADD45G) using HepaRG (AID 2283499)
In short: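 Differentiated human HepaRG cells in serum-free induction medium were exposed for 48 h to 8 half-log concentrations up to 100 uM in 0.5% DMSO, in duplicate. GADD45G mRNA was measured by TaqMan qRT-PCR, normalised to ACTB, GAPDH and POLR2A, and fitted bidirectionally against DMSO.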

[7] = read-out: Glutathione S-transferase M3 (GSTM3), GSTM3 (gene 2947); assay: LTEA_HepaRG_GSTM3: Life Technologies and Expression Analysis (LTEA) Assay for Glutathione S-transferase M3 (GSTM3) using HepaRG (AID 2283501)
In short: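 Differentiated HepaRG cells in serum-free induction medium were exposed in duplicate for 48 h to 8 half-log concentrations up to 100 uM in 0.5% DMSO. GSTM3 mRNA was measured by TaqMan qRT-PCR, normalized to ACTB/GAPDH/POLR2A, and fitted bidirectionally versus DMSO.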

[8] = read-out: Heat shock 70 kDa protein 1 (HSPA1A), gene 3303; assay: LTEA_HepaRG_HSPA1A: Life Technologies and Expression Analysis (LTEA) Assay for Heat shock 70 kDa protein 1 (HSPA1A) using HepaRG (AID 2283502)
In short: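 HSPA1A expression measured by qRT-PCR with ACTB/GAPDH/POLR2A normalization; curves fitted in both directions relative to DMSO vehicle. Exposure: 48 h in HepaRG cells, duplicate 8-point half-log series from 100 uM, 0.5% DMSO, serum-free induction medium.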

[9] = read-out: Hypoxia-inducible factor 1-alpha (Homo sapiens) (UniProt Q16665); assay: LTEA_HepaRG_HIF1A: Life Technologies and Expression Analysis (LTEA) Assay for Hypoxia-inducible factor 1 (HIF1A) Trancription factor using HepaRG (AID 2283503)
In short: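 HIF1A transcript level read by qRT-PCR (ACTB, GAPDH, POLR2A normalization) after 48 h chemical exposure of HepaRG cultures. Eight half-log concentrations, top 100 uM, 0.5% DMSO vehicle, duplicates; bidirectional curve fit against DMSO baseline.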

[10] = read-out: 3-Hydroxy-3-Methylglutaryl-CoA Synthase 2 (HMGCS2), HMGCS2 (gene 3158); assay: LTEA_HepaRG_HMGCS2: Life Technologies and Expression Analysis (LTEA) Assay for 3-Hydroxy-3-Methylglutaryl-CoA Synthase 2 (HMGCS2) using HepaRG (AID 2283504)
In short: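 Differentiated human HepaRG cells were exposed in duplicate for 48 h in serum-free induction medium to eight concentrations (top 100 uM, half-log steps, 0.5% DMSO). HMGCS2 mRNA was quantified by TaqMan qRT-PCR, normalised to ACTB, GAPDH and POLR2A, then fitted bidirectionally against DMSO.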

HGF (gene 3082) = assay: LTEA_HepaRG_HGF: Life Technologies and Expression Analysis (LTEA) Assay for Hepatocyte Growth Facto (HGF) using HepaRG (AID 2283505)
In short: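 Differentiated human HepaRG cells in serum-free induction medium were exposed in duplicate for 48 h to eight concentrations (top 100 uM, half-log steps, 0.5% DMSO). HGF mRNA was quantified by qRT-PCR, normalized to ACTB, GAPDH and POLR2A.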

[11] = read-out: Insulin Like Growth Factor 1 (IGF1), IGF1 (gene 3479); assay: LTEA_HepaRG_IGF1: Life Technologies and Expression Analysis (LTEA) Assay for Insulin Like Growth Factor 1 (IGF1) using HepaRG (AID 2283506)
In short: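 Expression measured by TaqMan qRT-PCR on a Fluidigm array, with three housekeeping genes for normalisation, after 48 h treatment of HepaRG cells. Top concentration 100 uM with half-log steps, 0.5% DMSO vehicle, bidirectional fit.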

[12] = read-out: Intercellular Adhesion Molecule 1 (ICAM1), ICAM1 (gene 3383); assay: LTEA_HepaRG_ICAM1: Life Technologies and Expression Analysis (LTEA) Assay for Intercellular Adhesion Molecule 1 (ICAM1) using HepaRG (AID 2283507)
In short: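 Differentiated HepaRG cells in serum-free induction medium were exposed in duplicate for 48 h to eight half-log concentrations up to 100 uM in 0.5% DMSO. Transcript levels were measured by qRT-PCR normalized to ACTB, GAPDH and POLR2A; bidirectional fits relative to DMSO.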

[13] = read-out: Insulin-like growth factor-binding protein 1 (IGFBP1), IGFBP1 (gene 3484); assay: LTEA_HepaRG_IGFBP1: Life Technologies and Expression Analysis (LTEA) Assay for Insulin-like growth factor-binding protein 1 (IGFBP1) using HepaRG (AID 2283508)
In short: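 Differentiated human HepaRG cells in serum-free induction medium were exposed in duplicate for 48 h to eight concentrations, top 100 uM with half-log dilutions, in 0.5% DMSO. Transcript levels came from qRT-PCR normalised to ACTB, GAPDH and POLR2A, fitted bidirectionally against DMSO.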

[14] = read-out: Interleukin 6 (IL6), IL6 (gene 3569); assay: LTEA_HepaRG_IL6: Life Technologies and Expression Analysis (LTEA) Assay for Interleukin 6 (IL6) using HepaRG (AID 2283509)
In short: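 Changes in IL6 mRNA, up or down relative to 0.5% DMSO controls, were derived from concentration-response curves in human HepaRG cells treated for 48 h at up to 100 uM, with ACTB, GAPDH and POLR2A as normalizers.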

[15] = read-out: Interleukin 6 Receptor (IL6R), IL6R (gene 3570); assay: LTEA_HepaRG_IL6R: Life Technologies and Expression Analysis (LTEA) Assay for Interleukin 6 Receptor (IL6R) using HepaRG (AID 2283510);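 for AC50: TaqMan qRT-PCR signal normalized to ACTB GAPDH and POLR2A housekeeping genes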
In short: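 IL6R transcript level by qRT-PCR after 48 h chemical exposure (8-point, half-log, max 100 uM, 0.5% DMSO vehicle) of HepaRG cells in serum-free induction medium. Normalized to three housekeeping genes; curves fitted in both directions relative to DMSO.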

[16] = read-out: Potassium channel subfamily K member 1 (KCNK1), KCNK1 (gene 3775); assay: LTEA_HepaRG_KCNK1: Life Technologies and Expression Analysis (LTEA) Assay for Potassium channel subfamily K member 1 (KCNK1) using HepaRG (AID 2283511)
In short: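 Human HepaRG cultures receive test chemicals for 48 h in 0.5% DMSO, top concentration 100 uM with half-log dilutions. Induction or suppression of KCNK1 mRNA relative to DMSO is derived by bidirectional fitting of qRT-PCR data.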

[17] = read-out: Keratin 19 (KRT19), KRT19 (gene 3880); assay: LTEA_HepaRG_KRT19: Life Technologies and Expression Analysis (LTEA) Assay for Keratin 19 (KRT19) using HepaRG (AID 2283512)
In short: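 Differentiated human HepaRG cells, plated 48 h, were exposed in duplicate for 48 h in serum-free induction medium to eight half-log concentrations up to 100 uM in 0.5% DMSO. KRT19 mRNA was quantified by qRT-PCR, normalized to ACTB, GAPDH and POLR2A, and fitted bidirectionally versus DMSO.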

[18] = read-out: JUN Transcription Factor, JUN (gene 3725); assay: LTEA_HepaRG_JUN: Life Technologies and Expression Analysis (LTEA) Assay for JUN Transcription Factor using HepaRG (AID 2283513)
In short: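 mRNA measured by TaqMan qRT-PCR after 48 h chemical exposure of HepaRG cultures; normalization to three housekeeping genes. Duplicate eight-point half-log curves from 100 uM in 0.5% DMSO; gain or loss fitted against DMSO baseline.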

Measured: AC50

Sequence of Hypoxia-inducible factor 1-alpha (Homo sapiens) (Q16665 whole entry, looked up): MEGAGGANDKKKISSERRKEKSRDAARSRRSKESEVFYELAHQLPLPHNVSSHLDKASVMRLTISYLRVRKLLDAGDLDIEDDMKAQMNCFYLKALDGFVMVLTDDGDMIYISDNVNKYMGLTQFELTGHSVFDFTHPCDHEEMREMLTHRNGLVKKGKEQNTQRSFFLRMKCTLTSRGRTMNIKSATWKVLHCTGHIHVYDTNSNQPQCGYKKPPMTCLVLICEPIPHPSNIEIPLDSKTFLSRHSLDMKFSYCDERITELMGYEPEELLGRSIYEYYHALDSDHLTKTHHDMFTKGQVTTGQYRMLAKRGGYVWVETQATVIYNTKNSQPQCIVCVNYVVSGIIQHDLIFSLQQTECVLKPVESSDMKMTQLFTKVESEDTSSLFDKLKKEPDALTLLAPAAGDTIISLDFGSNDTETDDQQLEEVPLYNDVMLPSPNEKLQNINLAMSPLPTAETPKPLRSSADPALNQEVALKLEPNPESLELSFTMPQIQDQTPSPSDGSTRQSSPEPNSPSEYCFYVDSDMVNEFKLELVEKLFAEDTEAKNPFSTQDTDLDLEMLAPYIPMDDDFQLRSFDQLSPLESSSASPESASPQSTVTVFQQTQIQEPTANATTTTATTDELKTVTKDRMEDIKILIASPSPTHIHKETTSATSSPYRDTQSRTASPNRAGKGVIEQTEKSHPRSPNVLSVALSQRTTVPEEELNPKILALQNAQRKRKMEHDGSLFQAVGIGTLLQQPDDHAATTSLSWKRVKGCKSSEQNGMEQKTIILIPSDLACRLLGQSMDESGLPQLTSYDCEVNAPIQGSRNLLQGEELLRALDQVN

Cc1ccccc1N
inactive: CYP3A5 (gene 1577) | [1] | [2] | [3] | [4] | [5] | [6] | [7] | [8] | [9] | [10] | HGF (gene 3082) | [11] | [12] | [13] | [14] | [15] | [16] | [17] | [18]

CC12CC1(C)C(=O)N(c1cc(Cl)cc(Cl)c1)C2=O (stereo not drawn)
inactive: CYP3A5 (gene 1577) | [4] | [5] | [6] | [7] | [8] | [9] | HGF (gene 3082) | [12] | [13] | [14] | [15] | [16] | [17] | [18]
active: [1] 9.46 µM | [3] 16.9 µM | [10] 21.6 µM | [11] 18.6 µM

O=[N+]([O-])c1ccc(O)c([N+](=O)[O-])c1
inactive: [8] | HGF (gene 3082) | [12] | [16] | [17] | [18]
active: CYP3A5 (gene 1577) 10.6 µM | [1] 18.7 µM | [2] 27.8 µM | [3] 25.6 µM | [4] 17 µM | [6] 90.6 µM | [7] 12.7 µM | [9] 44.8 µM | [10] 22.9 µM | [11] 27.9 µM | [13] 13.3 µM | [14] 60.3 µM | [15] 17.7 µM

C[C@]12CCC(=O)C[C@@H]1CC[C@@H]1[C@@H]2CC[C@]2(C)[C@@H](O)CC[C@@H]12
active: [2] 28.8 µM
inactive: CYP3A5 (gene 1577) | [1] | [3] | [4] | [5] | [6] | [7] | [8] | [9] | [10] | HGF (gene 3082) | [11] | [12] | [13] | [14] | [15] | [16] | [17] | [18]

O=C(O)C(F)(F)C(F)(F)C(F)(F)C(F)(F)C(F)(F)C(F)(F)C(F)(F)C(F)(F)C(F)(F)C(F)(F)F
inactive: [1] | [2] | [5] | [6] | [7] | [8] | [9] | [10] | HGF (gene 3082) | [11] | [12] | [13] | [14] | [16] | [17] | [18]
active: CYP3A5 (gene 1577) 21.4 µM | [3] 46.5 µM | [4] 47.8 µM | [15] 47.8 µM

Cn1sc(Cl)cc1=O
inactive: CYP3A5 (gene 1577) | [1] | [2] | [3] | [4] | [5] | [6] | [7] | [8] | [9] | [10] | HGF (gene 3082) | [11] | [12] | [13] | [14] | [15] | [16] | [17] | [18]

CC(C)(c1ccccc1)c1ccc(O)c(C(C)(C)c2ccccc2)c1
inactive: CYP3A5 (gene 1577) | [4] | [5] | [6] | [7] | HGF (gene 3082) | [13] | [14] | [15] | [16] | [17] | [18]
active: [1] 48.7 µM | [2] 70.4 µM | [3] 58.2 µM | [8] 50 µM | [9] 90.2 µM | [10] 71.5 µM | [11] 50 µM | [12] 50 µM

CN(C)N=O
inactive: CYP3A5 (gene 1577) | [1] | [2] | [3] | [4] | [5] | [6] | [7] | [8] | [9] | [10] | HGF (gene 3082) | [11] | [12] | [13] | [14] | [15] | [16] | [17] | [18]
